Source: PubChem BioAssay (NCI)
The panel holds about 83,000 compounds, 20% with a hit somewhere; the sample as a whole holds those more often.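 Growth was measured after 48 h exposure to one concentration of compound in 96-well plates. Values under 10 count as active.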 Active and inactive are the calls of the source.

How the values were obtained:
Assay in all cases: NCI-60 one-dose screen, 48 h (100 = growth as untreated, 0 = no growth, -100 = all killed)
Settings in all cases: 10 µM unless noted
T-47D breast = tested on: T-47D breast
BT-549 breast = tested on: BT-549 breast
MDA-MB-435 melanoma = tested on: MDA-MB-435 melanoma
SW-620 colon = tested on: SW-620 colon
MCF7 breast = tested on: MCF7 breast
HCT-116 colon = tested on: HCT-116 colon
HCC-2998 colon = tested on: HCC-2998 colon
KM12 colon = tested on: KM12 colon

Measured: growth

N/C(=N\OC(=O)CSc1nc2ccccc2s1)c1ccc2ccccc2c1
inactive: T-47D breast 97.7% | BT-549 breast 100% | MDA-MB-435 melanoma 104% | SW-620 colon 100% | MCF7 breast 94.2% | HCT-116 colon 103% | HCC-2998 colon 107% | KM12 colon 103%

COc1ccc([C@H]2c3[nH]c4ccccc4c3C[C@@H]3C(=O)N(C4CCN(Cc5ccccc5)CC4)CC(=O)N23)c(OC)c1
inactive: T-47D breast 82.8% | BT-549 breast 86.1% | MDA-MB-435 melanoma 83.3% | SW-620 colon 79.9% | MCF7 breast 51.7% | HCT-116 colon 56.8% | HCC-2998 colon 78.1% | KM12 colon 79.6%

Cc1cnc2nc(NN)[nH]n12
inactive: T-47D breast 98.4% | BT-549 breast 111% | MDA-MB-435 melanoma 99.7% | SW-620 colon 103% | MCF7 breast 92.6% | HCT-116 colon 98.9% | HCC-2998 colon 108% | KM12 colon 100%

O=C(Nc1cc(F)cc2cccnc12)c1cnc(N2CCOCC2)cn1
active: MCF7 breast 2.58% | HCT-116 colon 9.63%
inactive: T-47D breast 23.9% | BT-549 breast 72.4% | MDA-MB-435 melanoma 90.9% | SW-620 colon 51.3% | HCC-2998 colon 107% | KM12 colon 99.1%

CCN1C(=O)N(CC)C2SC(N/N=C/c3ccc(F)cc3)=NC21 (stereo not given)
inactive: T-47D breast 64.8% | SW-620 colon 20.8% | MCF7 breast 17.5% | HCT-116 colon 13.7% | HCC-2998 colon 14.1% | KM12 colon 11.1%
active: BT-549 breast -28.4% | MDA-MB-435 melanoma -35.8%

CNC(=O)c1cc(Oc2ccc3nc(NC(=O)c4ccc(CN5CCCN(C)CC5)c(C(F)(F)F)c4)sc3c2)ccn1
inactive: BT-549 breast 83.2% | KM12 colon 30.3%
active: T-47D breast 7.14% | MDA-MB-435 melanoma -8.88% | SW-620 colon -70.9% | MCF7 breast -38.9% | HCT-116 colon 5.99% | HCC-2998 colon 4.85%

CCOC(=O)c1c(Nc2ccccc2)nn2c(-c3ccc(Br)cc3)ccnc12
inactive: T-47D breast 41.3% | BT-549 breast 104% | MDA-MB-435 melanoma 80.3% | SW-620 colon 78.4% | MCF7 breast 80.9% | HCT-116 colon 42.5% | HCC-2998 colon 87.1% | KM12 colon 78.3%

O=C(CSc1ccc(-c2nc3ccccc3[nH]2)cn1)N1CCN(c2ccccc2F)CC1
inactive: T-47D breast 16.7% | BT-549 breast 27.8% | MDA-MB-435 melanoma 53.9% | SW-620 colon 106% | MCF7 breast 55.7% | HCT-116 colon 68.1% | HCC-2998 colon 96.5% | KM12 colon 68.8%

Cc1ccc(/C=C/CC(=O)Nc2ccc(C(=O)Nc3ccc(F)cc3N)cc2)cn1
inactive: T-47D breast 28.6% | BT-549 breast 73% | MDA-MB-435 melanoma 47.2% | SW-620 colon 46.3% | MCF7 breast 39.6% | HCT-116 colon 39% | HCC-2998 colon 64.6% | KM12 colon 75.2%

O=C(Nc1ccc(F)cc1)c1cc(-c2ccc(F)cc2F)ccc1O
inactive: SW-620 colon 17% | HCC-2998 colon 31.5%
active: T-47D breast -4.71% | BT-549 breast -10.3% | MDA-MB-435 melanoma 5.11% | MCF7 breast 2.19% | HCT-116 colon 2.09% | KM12 colon 6.07%

CS(=O)c1nccc(-c2c(-c3ccc(F)c(OCc4ccccc4)c3)nc3sccn23)n1 (stereo not given)
inactive: BT-549 breast 109% | MDA-MB-435 melanoma 104% | SW-620 colon 87.9% | HCT-116 colon 63.6% | HCC-2998 colon 50.4% | KM12 colon 77%
active: T-47D breast -11.6% | MCF7 breast -44.7%

CCOC(=O)Nc1cccc(-n2cnc3cc(-c4ccc(O)cc4)ccc32)c1
active: MDA-MB-435 melanoma -16% | KM12 colon 3.22%
inactive: T-47D breast 12.8% | BT-549 breast 39.3% | SW-620 colon 25.5% | MCF7 breast 18.2% | HCT-116 colon 10.3% | HCC-2998 colon 30.2%

Nc1ccc(-c2nnc(SCc3ccc(O)c4ncccc34)n2-c2ccccc2)cc1
inactive: T-47D breast 15.2% | BT-549 breast 18.5% | MDA-MB-435 melanoma 14.8% | SW-620 colon 19.2% | HCC-2998 colon 29.1% | KM12 colon 17.8%
active: MCF7 breast 5.58% | HCT-116 colon 8.87%

CN(C)C(=O)C1=NC(CO)C(=O)N(c2ccc(Cl)cc2)N1 (stereo not given)
inactive: T-47D breast 98.6% | BT-549 breast 99.2% | MDA-MB-435 melanoma 106% | SW-620 colon 103% | MCF7 breast 95.6% | HCT-116 colon 88.3% | HCC-2998 colon 109% | KM12 colon 98.2%

CSc1ccc(/C(=N/N=C(N)N)c2ccccc2)cc1
active: MDA-MB-435 melanoma -18% | HCC-2998 colon 9.99%
inactive: T-47D breast 70.9% | BT-549 breast 53.8% | SW-620 colon 25.7% | MCF7 breast 11.7% | HCT-116 colon 13% | KM12 colon 17.2%

Nc1n[nH]c2cccc(C#Cc3cccc(NC(=O)c4cccc(OC(F)(F)F)c4)c3)c12
inactive: T-47D breast 33.6% | BT-549 breast 85% | MDA-MB-435 melanoma 41% | SW-620 colon 57.1% | MCF7 breast 58.8% | HCT-116 colon 21.7% | HCC-2998 colon 38% | KM12 colon 58%

Cc1ccc(-n2cc(/C=C/C(=O)c3ccc(S(C)(=O)=O)cc3)c(-c3ccc(S(C)(=O)=O)cc3)n2)cc1
inactive: T-47D breast 105% | BT-549 breast 91.5% | MDA-MB-435 melanoma 31.4% | SW-620 colon 64.9% | MCF7 breast 64.8% | HCT-116 colon 53.4% | HCC-2998 colon 107% | KM12 colon 59.5%

Cc1cn(-c2cc(NC(=O)c3cncc(C#Cc4cnc5ccc(OCCCS(C)(=O)=O)nn45)c3)cc(C(F)(F)F)c2)cn1
inactive: T-47D breast 30.5% | MDA-MB-435 melanoma 34.7% | HCC-2998 colon 17.4%
active: BT-549 breast -1.88% | SW-620 colon 8.59% | MCF7 breast 0.458% | HCT-116 colon 3.57% | KM12 colon -17.8%

COc1ccc(NC(=O)[C@H](C)N)cc1C(=O)Nc1cccc(-c2cc(=O)c3c(OC)c(OC)c(OC)cc3o2)c1
inactive: T-47D breast 41% | BT-549 breast 78.4% | MDA-MB-435 melanoma 82.1% | SW-620 colon 94% | MCF7 breast 57.8% | HCT-116 colon 75% | HCC-2998 colon 65.2% | KM12 colon 68.1%

O=C1CC2(CCOCC2)Oc2ncccc21
active: SW-620 colon -54.6%
inactive: T-47D breast 70.6% | BT-549 breast 105% | MDA-MB-435 melanoma 81.2% | MCF7 breast 12.7% | HCT-116 colon 29% | HCC-2998 colon 25.1% | KM12 colon 12.1%

CCCCOc1ccc(S(=O)(=O)N2CCN(c3nccc(N4CCOCC4)n3)CC2)cc1
inactive: T-47D breast 69% | BT-549 breast 13% | MDA-MB-435 melanoma 14.5% | SW-620 colon 34.8% | MCF7 breast 87.5% | HCT-116 colon 12.6% | HCC-2998 colon 33.8% | KM12 colon 16%

NS(=O)(=O)c1ccc(Nc2nc(N/N=C/c3ccc([N+](=O)[O-])cc3)nc(Nc3ccccc3)n2)cc1
inactive: T-47D breast 14.1% | BT-549 breast 18.5% | MDA-MB-435 melanoma 33.2% | SW-620 colon 18.2% | HCT-116 colon 16.5% | HCC-2998 colon 19.6% | KM12 colon 37.5%
active: MCF7 breast 9.76%

COC[C@]12CC[C@@H](C)[C@H](C)[C@H]1C1=CC[C@@H]3[C@@]4(C)CCCNC(C)(C)[C@@H]4CC[C@@]3(C)[C@]1(C)CC2
inactive: T-47D breast 39.8% | BT-549 breast 66.1% | HCC-2998 colon 20.1% | KM12 colon 19.3%
active: MDA-MB-435 melanoma 9.61% | SW-620 colon -42.1% | MCF7 breast -33.2% | HCT-116 colon 5.39%

CN1CCN(Cc2ccc(NC(=O)c3cncc(C#Cc4cnc5ccc(O[C@H]6CCOC6)nn45)c3)cc2C(F)(F)F)CC1
active: BT-549 breast -33.9% | MDA-MB-435 melanoma -86.8% | SW-620 colon -32.4% | MCF7 breast -62.6% | HCT-116 colon -88.1% | HCC-2998 colon -61.3% | KM12 colon -52.3%
inactive: T-47D breast 16.2%

Cc1[nH]nc2ccc(-c3nc4cnc(N5CCN(C)CC5)cn4c3Nc3ccc(F)cc3Br)cc12
inactive: T-47D breast 38.9% | BT-549 breast 91.1% | MDA-MB-435 melanoma 30.7% | SW-620 colon 32.8% | MCF7 breast 15.5% | HCT-116 colon 11% | HCC-2998 colon 69.8% | KM12 colon 59.3%

O=C(O)c1ccc(-n2cc(CNc3ccc(Cl)cc3)c(-c3ccc(F)cc3)n2)cc1
inactive: T-47D breast 91.4% | BT-549 breast 101% | MDA-MB-435 melanoma 98.1% | SW-620 colon 106% | MCF7 breast 80.1% | HCT-116 colon 82.7% | HCC-2998 colon 112% | KM12 colon 104%

C=CCn1c(SCC(=O)c2ccc(OC)cc2)nnc1-c1ccc(OC)cc1
inactive: T-47D breast 105% | BT-549 breast 95.9% | MDA-MB-435 melanoma 97.8% | SW-620 colon 106% | MCF7 breast 96% | HCT-116 colon 96.1% | HCC-2998 colon 109% | KM12 colon 97.7%

O=C(NNc1nc2cc(F)ccc2n2cncc12)c1cnccn1
inactive: T-47D breast 33.7% | BT-549 breast 55% | MDA-MB-435 melanoma 25% | SW-620 colon 24.5% | MCF7 breast 14.8% | HCT-116 colon 23% | HCC-2998 colon 19.9% | KM12 colon 20.8%

O=C(NNc1nc2cc(F)c(F)cc2n2cccc12)c1ccncn1
inactive: T-47D breast 15.1% | BT-549 breast 28.7% | MDA-MB-435 melanoma 33% | SW-620 colon 23.5% | HCT-116 colon 20.4% | HCC-2998 colon 53.3% | KM12 colon 21.4%
active: MCF7 breast 6%

COc1ccc(-c2nnc(SCc3ccc(O)c4ncccc34)n2-c2ccccc2)cc1
inactive: T-47D breast 18.9% | BT-549 breast 19.7% | MDA-MB-435 melanoma 14.3% | SW-620 colon 12.7% | HCC-2998 colon 31.9% | KM12 colon 15.6%
active: MCF7 breast 5.08% | HCT-116 colon 7.39%
